SMILES strings stand for the structures. Among all 39,000 compounds or so, about 1,500 (3.8%) were called active. Only a selection was taken, and actives are over-represented in it overall.

For this experiment, the system named is HSkMC (human skeletal muscle cells). Briefly: cytotoxicity call (relative viability < 0.9). To be noted: 10 µM.
As for `O=c1[nH]c2ccccc2n1CCCN1CCC(n2c(=O)[nH]c3cc(Cl)ccc32)CC1`, the cytotoxicity call is “inactive”.

For `CC(=O)OCC1=C(C(=O)[O-])N2C(=O)C(NC(=O)CCCC(N)C(=O)[O-])C2SC1.[Zn+2]` (stereo not given), the cytotoxicity call is “inactive”.

As for `N#CN1CCCC1`, the cytotoxicity call is “inactive”.

Consider `N#C[C@H](O[C@@H]1O[C@H](CO[C@@H]2O[C@H](CO)[C@@H](O)[C@H](O)[C@H]2O)[C@@H](O)[C@H](O)[C@H]1O)c1ccccc1`, for which the cytotoxicity call was “inactive”.

For `C=CCC1(C(C)CCC)C(=O)N=C([S-])NC1=O.[Na+]` (stereo not given), the cytotoxicity call is “inactive”.

For the compound `CNC(=O)[C@H]1Cn2ccnc2C2(CCNCC2)O1`, the cytotoxicity call is “inactive”.

Regarding `COP(=O)(OC)OC(Br)C(Cl)(Cl)Br` (stereo not given), the cytotoxicity call was “inactive”.

In the case of `CC12CCC3C(CC=C4CC(O)CCC43C)C1CCC2=O` (stereo not given), the cytotoxicity call is “inactive”.

For the compound `NC1CC1c1ccccc1.O=S(=O)(O)O` (stereo not given), the cytotoxicity call is “inactive”.

Consider `CCCC(C)C1(CC)C(=O)N=C([S-])NC1=O.[Na+]` (stereo not given), for which the cytotoxicity call is “inactive”.

For `NC[C@@H](CC(=O)O)c1ccccc1`, the cytotoxicity call is “inactive”.

As for `c1ccc(CN2CCNCC2)nc1`, the cytotoxicity call was “inactive”.

As to `O=C(NN=Cc1ccc([N+](=O)[O-])o1)c1cc([N+](=O)[O-])cc([N+](=O)[O-])c1O`, the cytotoxicity call is “inactive”.

For the compound `COc1cc2c(cc1OC)C1C(=O)c3ccc4oc(C(C)C)cc4c3OC1CO2` (stereo not given), the cytotoxicity call was “inactive”.

Consider `COC1=CC(=O)OC(C=Cc2ccccc2)C1` (stereo not given), for which the cytotoxicity call is “inactive”.

Take `CC(=O)O[C@H]1C[C@@H]2CC[C@@H]3[C@H](CC[C@@]4(C)[C@H]3C[C@H]([N+]3(C)CCCCC3)[C@@H]4OC(C)=O)[C@@]2(C)C[C@@H]1[N+]1(C)CCCCC1`: the cytotoxicity call is “inactive”.

In the case of `CC(C)(C)OC(=O)N1C[C@H]2C[C@@H]1CN2`, the cytotoxicity call was “inactive”.

As to `CCN(C)C(=O)Oc1cccc(C(C)N(C)C)c1.O=C(O)C(O)C(O)C(=O)O` (stereo not given), the cytotoxicity call is “inactive”.

Turning to `c1cn(C[C@H]2CC[C@H]3NCCO[C@@H]23)cn1`, the cytotoxicity call was “inactive”.

As to `CC(C)(C)OC(=O)N[C@H]1[C@@H]2CNC[C@@H]21`, the cytotoxicity call is “inactive”.

With `O=C(NC(=O)c1c(F)cccc1F)Nc1ccc(Cl)cc1`, the cytotoxicity call is “inactive”.

In the case of `CN(C)C(=O)CCC(=O)N1C[C@H]2C[C@@H]1CN2`, the cytotoxicity call is “inactive”.

`CC1CCC2(NC1)OC1CC3C4CC=C5CC(O)CCC5(C)C4CCC3(C)C1C2C` (stereo not given): the cytotoxicity call was “inactive”.

Regarding `C[C@@H]1O[C@@H](O[C@H]2CC[C@]3(C=O)[C@H]4CC[C@]5(C)[C@@H](C6=CC(=O)OC6)CC[C@]5(O)[C@@H]4CC[C@]3(O)C2)[C@H](O)[C@H](O)[C@H]1O`, the cytotoxicity call was “active”.

With `CC(=O)OC1CC2(C)C(c3ccoc3)CC3OC32C2(C)C(=O)C(O)=C3C(C)(C)C(=O)C=CC3(C)C12` (stereo not given), the cytotoxicity call is “active”.

Turning to `CO[C@@H]1C=C[C@@H]2[C@H]1N2CCCO` (stereo not given in full), the cytotoxicity call is “inactive”.

Consider `S=C=Nc1cccc(C2(N3CCCCC3)CCCCC2)c1`, for which the cytotoxicity call was “inactive”.

For the compound `[N-]=[N+]=NCc1ccccc1C[C@]1(C(=O)NCCN2CCOCC2)N=C(c2ccc(OCCCO)cc2)O[C@H]1c1ccccc1N=[N+]=[N-]`, the cytotoxicity call is “inactive”.

In the case of `Cc1ccc(OC(=O)N(C)C[C@@H]2OCc3ccccc3-c3c(n(C)c4ccccc34)C(=O)N([C@H](C)CO)C[C@@H]2C)cc1`, the cytotoxicity call is “inactive”.

For `O=C1C=C2C=CC3CC2(O1)C1CCCCN31` (stereo not given), the cytotoxicity call was “inactive”.

Regarding `COC(=O)[C@@]1(Cc2ccccc2N=[N+]=[N-])N=C(c2ccc(OCCCO)cc2)O[C@H]1c1ccccc1N=[N+]=[N-]`, the cytotoxicity call is “active”.

Consider `CN1CCc2cc3c(cc2C1O)OCO3.Cl` (stereo not given), for which the cytotoxicity call is “inactive”.

With `O=C1[O][Pt]2([NH][C@@H]3CCCC[C@H]3[NH]2)[O]C1=O`, the cytotoxicity call is “active”.

As for `O=C(O)C=CCO`, the cytotoxicity call is “inactive”.

For the compound `Nc1ccc2c(c1)CNCC2`, the cytotoxicity call was “inactive”.

On to `COCCCNC(=O)[C@@]1(Cc2ccccc2CN=[N+]=[N-])N=C(c2ccc(OCCCO)cc2)O[C@H]1c1ccccc1CN=[N+]=[N-]`, for which the cytotoxicity call is “inactive”.

Turning to `NCCc1nccs1`, the cytotoxicity call is “inactive”.

For `CC(C)[C@@H]1NC[C@@H]2CCCN2C1=O`, the cytotoxicity call was “inactive”.

In the case of `Nc1ccc(-c2ccc(N)cc2)cc1`, the cytotoxicity call is “inactive”.

For the compound `CN1C[C@@H](NC(=O)C2CC2)[C@H]2OCCC[C@H]21`, the cytotoxicity call is “inactive”.

As for `C[CH2][Hg][S]c1ccccc1C(=O)[O-].[Na+]`, the cytotoxicity call is “active”.

For the compound `CO[C@H]1[C@H]2CC[C@@H]1NC2`, the cytotoxicity call is “inactive”.

With `CCn1cnc2c(Nc3cccc(Cl)c3)nc(N[C@@H]3CCCC[C@@H]3N)nc21`, the cytotoxicity call was “active”.

As for `CCC(C(=O)[O-])C1CCC(C)C(C(C)C(O)C(C)C(=O)C(CC)C2OC3(C=CC(O)C4(CCC(C)(C5CCC(O)(CC)C(C)O5)O4)O3)C(C)CC2C)O1.[Na+]` (stereo not given), the cytotoxicity call is “inactive”.

With `COc1cccc(N=[N+]=[N-])c1`, the cytotoxicity call was “inactive”.

Consider `CC1=CC(=O)c2c(O)cccc2C1=O`, for which the cytotoxicity call is “active”.

Turning to `C[C@@H]1CC[C@@]2(OC1)O[C@H]1[C@@H](O)[C@H]3[C@H]4CC[C@H]5C[C@H](O[C@@H]6O[C@H](CO)[C@H](O[C@@H]7O[C@H](CO)[C@@H](O)[C@H](O[C@@H]8OC[C@@H](O)[C@H](O)[C@H]8O)[C@H]7O[C@@H]7O[C@H](CO)[C@H](O)[C@H](O[C@@H]8O[C@H](CO)[C@@H](O)[C@H](O)[C@H]8O)[C@H]7O)[C@H](O)[C@H]6O)[C@H](O)C[C@]5(C)[C@@H]4CC[C@]3(C)[C@H]1[C@@H]2C`, the cytotoxicity call was “inactive”.

In the case of `C[C@]12CC/C(=N\OCCN)C[C@@H]1C(=O)C[C@@H]1[C@@H]2CC[C@]2(C)C(=O)CC[C@@H]12`, the cytotoxicity call was “active”.

`CCNS(=O)(=O)C(F)(F)C(F)(F)C(F)(F)C(F)(F)C(F)(F)C(F)(F)C(F)(F)C(F)(F)F`: the cytotoxicity call is “inactive”.

In the case of `CCC(C)C1OC2(C=CC1C)CC1CC(CC=C(C)C(OC3CC(OC)C(OC4CC(OC)C(O)C(C)O4)C(C)O3)C(C)C=CC=C3COC4C(O)C(C)=CC(C(=O)O1)C34O)O2` (stereo not given) [ABAMECTIN (avermectin B1a shown) ], the cytotoxicity call was “inactive”.

`C1COC2(CCOCC2)CN1`: the cytotoxicity call is “inactive”.

Take `[N-]=[N+]=CC(=O)OCC(N)C(=O)O` (stereo not given): the cytotoxicity call is “inactive”.

In the case of `Cc1nc(-c2ccc(-c3ccc(C(=O)N4CCc5cc6c(cc54)C4(CCN(C)CC4)CO6)cc3)c(C)c2)no1`, the cytotoxicity call is “active”.

As for `C=C(CCCCCCCCCCCCCCCC)OOC[C@@H](COP(=O)(ON)O[C@@H]1[C@H](O)[C@H](O)[C@@H](OP(=O)(O)ON)[C@H](OP(=O)(O)ON)[C@H]1O)OOC(=C)CC/C=C/C/C=C/C/C=C/C/C=C/CCCCC` (stereo not given in full), the cytotoxicity call is “inactive”.

Consider `CC(=O)OCC1=C(C(=O)O)N2C(=O)[C@@H](NC(=O)CCC[C@@H](N)C(=O)O)[C@@H]2SC1`, for which the cytotoxicity call is “inactive”.

For the compound `COc1cc([C@@H](O)CN)ccc1O`, the cytotoxicity call is “inactive”.

For the compound `Cn1cc([C@@]23C[C@]2(C)COC3=O)cn1`, the cytotoxicity call was “inactive”.

Consider `O=C(NC(=O)c1c(F)cccc1F)Nc1cc(Cl)c(OC(F)(F)C(F)C(F)(F)F)cc1Cl` (stereo not given), for which the cytotoxicity call is “inactive”.

Turning to `C=CCC1(O)CCC2C3CCC4=CCCCC4C3CCC21C` (stereo not given), the cytotoxicity call was “active”.

Turning to `CCOC(=O)c1c(CN2CCN(c3ccccc3)CC2)n(Cc2ccccc2)c2cc(Br)c(O)cc12`, the cytotoxicity call was “active”.

(Values after the antibiotic and cytotoxicity screens of Wong et al. (2023).)
